Assay results published in PubChem BioAssay AID1347146 (National Center for Advancing Translational Sciences (NCATS), 2019).
Records with an inconclusive call do not appear. Entries that show only a call come without a potency. Active and inactive are the calls of the source. Calls follow the shape of the dose curve; as a rule, active = well fitted inhibition curve with a large enough effect; inconclusive = small, poorly fitted or top-dose-only effect; inactive = no such curve, though single readings can be large or run the other way.

Molecular target: Nicotinamide N-methyltransferase (Homo sapiens) (UniProt P40261)
Sequence (P40261 whole entry, looked up): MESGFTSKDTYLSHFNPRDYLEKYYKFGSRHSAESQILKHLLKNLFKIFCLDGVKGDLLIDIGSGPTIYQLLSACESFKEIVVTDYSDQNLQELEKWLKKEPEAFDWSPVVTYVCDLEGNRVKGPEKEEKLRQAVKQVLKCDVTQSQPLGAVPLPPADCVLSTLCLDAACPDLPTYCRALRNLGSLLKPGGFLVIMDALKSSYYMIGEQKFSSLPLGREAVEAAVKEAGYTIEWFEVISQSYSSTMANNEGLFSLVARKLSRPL
Assay: qHTS Assay for Inhibitors of N-terminal methyltransferase 1 (NTMT1): NNMT MTaseGlo counterscreen assay
Conditions: NNMT enzyme, MTase-Glo luminescence counterscreen; series mostly up to 57.1 µM
From the text: Assay Submitter (PI): Rong Huang Ph.D, Purdue University, West Lafayette, IN 47907
The N-terminal methytransferase 1 is the first methyltransferase that methylates protein alpha-N-amines and plays an important role in regulating cell mitosis, chromatin interactions and DNA repair. It is observed to be over-expressed in various cancer patient tissues like malignant melanoma and colorectal cancer tissues. Knockdown of NTMT1 in cancer cells causes cell mitotic defects and enhances sensitivity to DNA damaging chemotherapeutics. […] These critical cellular processes in which NTMT1 is implicated, coupled with emerging links to cellular dysfunction, strengthen the inference that NTMT1 is a compelling novel anticancer target. Progress have been made in understanding the molecular properties of NTMT1 and the biological consequences of protein alpha-N-terminal methylation, but there are no specific small molecule probes available for NTMT1 to fully characterize its MTase activity. To address this unmet need, a panel of assay is created and established to enable quantitative high-throughput screening (qHTS) for novel, potent, and selective small molecule NTMT1 inhibitors. Two orthogonal qHTS that use different reagents (ThioGlo vs. MTaseGlo) are developed for primary robotic screening against the NCATS chemical library of more than 400,000 small molecules. Identified inhibitors are reacquired, validated, and further characterized.
MTaseGlo Assay is a luminescence screen that measure the activity of methyltransferases based on the reaction product S-adenosyl homocysteine (SAH). The substrate SAM is converted to SAH upon enzyme activation. MTase-Glo reagent and detection solution convert SAH to ATP and measure the light from the luciferase reaction. Nicotinamide N-methyltransferase (NNMT) is a cystolic enzyme that catalyzes the transfer of a methyl group from the co-factor SAM onto the substrate, nicotinamide (NA) to form 1-methyl-nicotinamide (MNA) and SAH. NNMT MTaseGlo assay is used as a counterscreen to evaluate selectivity of identified inhibitors.
Early Translation Branch (ETB)
National Center for Advancing Translational Sciences (NCATS)
National Institute of Health (NIH)
NNMT enzyme, SAM, NA, and control is provided by the Huang laboratory.
In brief, 3 µL of enzyme mixture (final concentrations of 125 nM and 100 µM for NNMT and SAM, respectively) into all wells of a 1,536-well solid-bottom white plate (Greiner Bio One, Monroe, NC). 23 nL of DMSO or compound (final concentration range 234 nM to 143 microM) was transferred via Wako Pin-tool (Wako Automation, Richmond, VA) and incubated (RT) for ~15 minutes. Next, 1 µL of substrate (final concentration 1 µM NA) or buffer was dispensed, and the reaction proceeded for 30 minutes (RT, protected from light) followed by a 1 microL addition of [5X] MTase-Glo Reagent(R). Samples were incubated (RT, protected from light) for 30 minutes to allow for SAH to be converted to ADP, followed by a 5 microL addition of [1X] MTase-Glo Detection Solution(R) to allow for ADP to be converted to ATP, which was then detected with a luciferase reaction. Samples were centrifuged for 15 seconds at 1,000 RPM's, followed by a RT incubation for 30 minutes. Plates were then read using Luminescence optics on a ViewLux detector. Data were normalized to no-enzyme (0% activity) and no-inhibitor (DMSO; 100%) controls, and the resulting percent inhibition data were fitted to a 4-parameter Hill equation using Graphpad Prism.
Potency is read from the fitted curve at half-maximal effect.

**Q.** How did the Potency turn out when Ic1ccccc1CNC1C2CCN(CC2)C1C(c1ccccc1)c1ccccc1 (stereo not given) was run?
**A.** inactive

**Q.** For c1ccc(CCCN2CCN(CCOC(c3ccccc3)c3ccccc3)CC2)cc1, which Potency is on record?
**A.** inactive

**Q.** C[N+](C)(C)CC#CCN1CCCC1=O was tested. Which Potency did it give?
**A.** inactive

**Q.** Which Potency does the source give for CCn1cnc2c(Nc3cccc(Cl)c3)nc(N[C@@H]3CCCC[C@@H]3N)nc21 here?
**A.** inactive

**Q.** For O=C1CC[C@@]2(O)C3Cc4ccc(O)c5c4C2(CCN3CC2CC2)[C@H]1O5 (stereo not given in full), which Potency is on record?
**A.** inactive

**Q.** Which Potency does the source give for COc1ccc2c(c[n+](C)c3c4cc5c(cc4ccc23)OCO5)c1OC here?
**A.** 12.6 µM (active)

**Q.** For Clc1ccc(N2CC3CCC(C2)N3)nn1, which Potency is on record?
**A.** inactive

**Q.** How did the Potency turn out when N#CC(C#N)=Cc1ccc(O)c(O)c1 was run?
**A.** inactive

**Q.** With CC(=O)c1c(O)c(C)c(O)c(Cc2c(O)c3c(c(C(=O)/C=C/c4ccccc4)c2O)OC(C)(C)C=C3)c1O as the compound, how does the Potency read?
**A.** inactive

**Q.** Which Potency does the source give for CN[C@@H]1C[C@@H](c2ccc(Cl)c(Cl)c2)c2ccccc21 here?
**A.** inactive

**Q.** With NC(=O)CI as the compound, how does the Potency read?
**A.** inactive

**Q.** NCC(O)c1cc(O)c(O)cc1F (stereo not given) was tested. Which Potency did it give?
**A.** inactive

**Q.** How did the Potency turn out when CC(N)Cc1c[nH]c2ccc(O)cc12 (stereo not given) was run?
**A.** inactive

**Q.** Which Potency does the source give for O=[N+]([O-])c1cc(O)c(O)c([N+](=O)[O-])c1 here?
**A.** inactive

**Q.** CC(N)[C@H](O)c1ccc(O)c(O)c1 (stereo not given in full) was tested. Which Potency did it give?
**A.** inactive

**Q.** Which Potency does the source give for CNCCc1c[nH]c2ccc(O)cc12 here?
**A.** inactive

**Q.** With C[N+]1(C)CCN(c2ccccc2)CC1 as the compound, how does the Potency read?
**A.** inactive

**Q.** Which Potency does the source give for O=[N+]([O-])c1ccc2nc(N3CCNCC3)ccc2c1 here?
**A.** inactive

**Q.** With CCCN(CCC)[C@H]1CCc2c(F)ccc(O)c2C1 as the compound, how does the Potency read?
**A.** inactive

**Q.** How did the Potency turn out when NC1CCc2cc(O)c(O)cc2C1 (stereo not given) was run?
**A.** inactive

**Q.** For COC[C@H]1OC(=O)c2coc3c2[C@@]1(C)C1=C(C3=O)C2CCC(=O)[C@@]2(C)C[C@H]1OC(C)=O (stereo not given in full), which Potency is on record?
**A.** inactive

**Q.** For NC(N)=Nc1ccc2[nH]c3c(c2c1)C[C@@]1(O)[C@H]2Cc4ccc(O)c5c4[C@@]1(CCN2CC1CC1)[C@H]3O5, which Potency is on record?
**A.** inactive

**Q.** For C[N+]1(C)C2CCC1CC(OC(=O)c1c[nH]c3ccccc13)C2 (stereo not given), which Potency is on record?
**A.** inactive

**Q.** Which Potency does the source give for CC(C)(C)c1cc(C=C(C#N)C#N)cc(C(C)(C)C)c1O here?
**A.** inactive

**Q.** With CC(C)=CCOc1c2occc2cc2ccc(=O)oc12 as the compound, how does the Potency read?
**A.** inactive
